# Reference: PubChem BioAssay (NCATS)
# A number with no mark means an inactive call. Inconclusive results are not listed. Where a call stands in place of a potency, no number is given. Active and inactive are the calls of the source. The call rests on the fitted dose curve; in most records, active means well fitted curve in the direction sought with a large enough effect; inconclusive means small, poorly fitted or top-dose-only effect, or another doubt; inactive means no such curve, though single readings can be large; an effect the other way counts as inactive or inconclusive. Where a SMILES comes first, the peptide text is derived from it. [ ]: non-standard residue; d: D form. ξ: configuration not given here. ξLac(3-iPr) = CC(C)CC(O)C(=O)O; NMeV = CN[CH](C(=O)O)C(C)C; NMeA = CN[CH](C)C(=O)O; βAla = NCCC(=O)O
# How the values were obtained:
# [1] = tested on: Zika virus NS2B-NS3 protease (linked construct); assay: Primary screen NINDS Rhodamine qHTS for Zika virus inhibitors (AID 1347160); further: nearly all actives have a fitted effect of over 55% in size
# Method in brief: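 Percent inhibition, normalized to uninhibited and enzyme-free controls, is fitted to a 4-parameter Hill equation. Fluorescence change comes from a 15-min cleavage of 1.5 microM bis-peptide Rhodamine110 substrate by 25 nM linked NS2B-NS3 at room temperature.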
# [2] = target: Calcium and integrin-binding protein 1 (Homo sapiens) (UniProt Q99828); assay: Primary qHTS for Identification of Calcium Integrin Binding Protein 1 (CIB1) Competitor (AID 1508620);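 further: GST tagged CIB1 binding a fluorescein labelled alphaIIb integrin peptide tracer; top concentration of the series differs between compounds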
# Calcium and integrin-binding protein 1 (Homo sapiens), sequence (Q99828 whole entry, looked up): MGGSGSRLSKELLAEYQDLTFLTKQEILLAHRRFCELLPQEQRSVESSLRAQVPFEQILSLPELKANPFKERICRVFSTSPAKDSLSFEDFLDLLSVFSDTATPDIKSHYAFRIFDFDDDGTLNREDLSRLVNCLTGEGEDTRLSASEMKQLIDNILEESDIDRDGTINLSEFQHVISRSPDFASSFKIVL
# Method in brief: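 Fluorescence polarization competition: CIB1-GST (1 uM final) preincubated with compound 15 min at room temperature, then FITC-labeled alphaIIb peptide (100 nM final) added for another 15 min. Polarization read at Ex 480/Em 540.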
# [3] = target: Glutathione peroxidase 1 (Homo sapiens) (UniProt P07203); assay: Primary qHTS Assay for Inhibitors of Recombinant Selenoprotein Glutathione Peroxidase 1 (GPX1) (AID 1845191); further: nearly all actives have a fitted effect of over 65% in size
# Glutathione peroxidase 1 (Homo sapiens), sequence (P07203 whole entry, looked up): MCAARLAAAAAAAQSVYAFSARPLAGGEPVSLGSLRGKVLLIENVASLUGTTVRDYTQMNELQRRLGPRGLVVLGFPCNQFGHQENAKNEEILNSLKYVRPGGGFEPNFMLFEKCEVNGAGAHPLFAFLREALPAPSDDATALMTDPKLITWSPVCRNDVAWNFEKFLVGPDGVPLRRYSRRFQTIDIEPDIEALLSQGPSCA
# Method in brief: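 Recombinant GPX1 (10 nM final) was preincubated with compound for 30 min at room temperature, then reacted with 1 mM GSH, 0.5 mM CHP, 0.5 mM NADPH and 100 nM glutathione reductase; NADPH fluorescence (340/450 nm) was read at 0 and 15 min.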
# [4] = target: Luciferin 4-monooxygenase (Photinus pyralis) (UniProt P08659); assay: Primary firefly luciferase (FLuc) qHTS assay for identification of artifact compounds. (AID 1845220); details: outcome: dose series up to 54.1 µM unless noted; further: nearly all actives have a fitted effect of over 60% in size
# Method in brief: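 Reaction readout was CCD-imaged luminescence, taken 5 min after adding 10 nM purified firefly enzyme to compound-treated wells holding 10 uM luciferin and ATP in pH 7.6 buffer.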
# [5] = Primary fluorescence-based thiol-reactive (MSTI) qHTS assay for identification of artifact compounds. (AID 1845221);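 further: thiol-reactive compounds lower the probe fluorescence signal; nearly all actives have a fitted effect of over 65% in size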
# Method in brief: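 Compounds were incubated 1 h at room temperature in the dark with the MSTI probe (4 uM) in PBS pH 7.4, 2% DMSO. Signals were normalized between Acetyl-MSTI and MSTI.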
# [6] = tested on: Nanoluciferase (engineered Oplophorus gracilirostris luciferase); assay: Primary Nanoluciferase (NLuc) qHTS assay for identification of artifact compounds. (AID 1845222);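 further: NLuc secreted into diluted conditioned medium of S16 cells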
# Method in brief: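 Concentration-response data were obtained by luminescence after 5 min with Nano-Glo substrate at 1:100. The enzyme was diluted S16 NLuc-expressing cell medium, preincubated with compound for 15 min at RT. Curves were fitted with a 4-parameter Hill model.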
# [7] = Primary redox qHTS assay for identification of artifact compounds. (AID 1845223)
# Method in brief: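 Amplex Red (25 uM) and HRP (250 mU/mL) in HBSS, with compounds for 15 min, then 250 uM DTT for 30 min, room temperature, dark. Fluorescence 525/598 nm read; normalized to DMSO and 10 uM DA3003; Hill fit.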
# HaCat = assay: Cytotoxic Profiling of Annotated Libraries Using Quantitative High-Throughput Screening (AID 1296008); details: Five cell lines viability, CellTiter-Glo ATP luminescence, 48-72 h; max response: active compounds read low; further: nearly all actives have a fitted effect of over 60% in size; further: potency means the concentration at half of the fitted maximal effect
# Method in brief: (§1)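 Compounds were pin-transferred onto cells and incubated 48 or 72 hr at 37 degree Celsius, 95% humidity. CellTiter-Glo was added, plates sat 10 min at room temperature, then ATP-coupled luminescence was imaged as the viability read-out.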
# NIH3T3 = assay: as above; details: Five cell lines viability, CellTiter-Glo ATP luminescence, 48-72 h; max response: active compounds read low
# Method in brief: as §1
# C33A = assay: Primary qHTS to identify gynecologic anti-cancer compounds using libraries of approved drugs and bioactive compounds (AID 1345084); details: Gynecologic cancer cell panel viability, ATPlite luminescence, 48 h; series mostly up to 57.5 µM; further: nearly all actives have a fitted effect of over 55% in size; further: potency means the concentration at half of the fitted maximal effect
# Method in brief: (§2)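 Luminescence from the ATPlite ATP-monitoring reagent indicates viable cell number; lower signal means cytotoxicity. Cells received compound 16 h after seeding and were exposed for 48 h across five concentrations.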
# CAOV3 = assay: as above; details: Gynecologic cancer cell panel viability, ATPlite luminescence, 48 h; series mostly up to 57.5 µM
# Method in brief: as §2
# CASKI = assay: as above; details: Gynecologic cancer cell panel viability, ATPlite luminescence, 48 h; series mostly up to 57.5 µM
# Method in brief: as §2
# Es-2 = assay: as above; details: Gynecologic cancer cell panel viability, ATPlite luminescence, 48 h; series mostly up to 57.5 µM
# Method in brief: as §2
# Hek293T = assay: as above; details: Gynecologic cancer cell panel viability, ATPlite luminescence, 48 h, control line for the selectivity index; series mostly up to 57.5 µM
# Method in brief: as §2
# JEG-3 = assay: as above; details: Gynecologic cancer cell panel viability, ATPlite luminescence, 48 h; series mostly up to 57.5 µM
# Method in brief: as §2
# OV90 = assay: as above; details: Gynecologic cancer cell panel viability, ATPlite luminescence, 48 h; series mostly up to 57.5 µM
# Method in brief: as §2
# PA-1 = assay: as above; details: Gynecologic cancer cell panel viability, ATPlite luminescence, 48 h; series mostly up to 57.5 µM
# Method in brief: as §2
# Tov-21-G = assay: as above; details: Gynecologic cancer cell panel viability, ATPlite luminescence, 48 h; series mostly up to 57.5 µM
# Method in brief: as §2
# Tov112D = assay: as above; details: Gynecologic cancer cell panel viability, ATPlite luminescence, 48 h; series mostly up to 57.5 µM
# Method in brief: as §2
# [8] = target: Phospholipid hydroperoxide glutathione peroxidase GPX4 (Homo sapiens) (UniProt P36969); assay: Primary qHTS Assay for Inhibitors of Recombinant Selenoprotein Glutathione Peroxidase 4 (GPX4) (AID 1845192); further: nearly all actives have a fitted effect of over 65% in size
# Phospholipid hydroperoxide glutathione peroxidase GPX4 (Homo sapiens), sequence (P36969 whole entry, looked up): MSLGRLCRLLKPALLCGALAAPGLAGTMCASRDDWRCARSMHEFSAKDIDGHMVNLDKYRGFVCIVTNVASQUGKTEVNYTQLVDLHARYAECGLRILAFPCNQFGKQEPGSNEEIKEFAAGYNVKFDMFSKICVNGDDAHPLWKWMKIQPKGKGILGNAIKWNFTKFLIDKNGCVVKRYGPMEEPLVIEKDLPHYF
# Method in brief: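 GR-coupled readout: 100 nM GR, 1 mM GSH, 0.5 mM NADPH; NADPH fluorescence (ex 340/em 450 nm) read at t=0 and after 15 min RT. GPX4 200 nM, preincubated 30 min with compound; substrate 0.5 mM CHP.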
smiles,measurement,setting,value
CCCCCn1cc(C(=O)C2C(C)(C)C2(C)C)c2ccccc21,Potency,[1],inactive
same,Potency,[2],inactive
same,Potency,[3],inactive
same,outcome,[4],inactive
same,Potency,[5],inactive
same,Potency,[6],inactive
same,Potency,[7],inactive
same,outcome,HaCat,inactive
same,max response,NIH3T3,-0.489%
same,Potency,C33A,inactive
same,Potency,CAOV3,inactive
same,Potency,CASKI,inactive
same,Potency,Es-2,inactive
same,Potency,Hek293T,inactive
same,Potency,JEG-3,inactive
same,Potency,OV90,inactive
same,Potency,PA-1,inactive
same,Potency,Tov-21-G,inactive
same,Potency,Tov112D,inactive
C=C1[C@@H](O)[C@]2(O)OC[C@]34C2[C@]2(C)C(C[C@H]3OC(=O)[C@H](O)[C@@]14O)C(C)=CC(=O)[C@H]2O (stereo not given in full),Potency,[1],inactive
same,Potency,[2],inactive
same,Potency,[3],inactive
same,Potency,[8],inactive
same,outcome,[4],inactive [at 25.7 µM]
same,Potency,[5],inactive
same,Potency,[6],inactive
same,Potency,[7],inactive
same,max response,HaCat,3.98%
same,max response,NIH3T3,-5.4%
same,Potency,CASKI,inactive
same,Potency,Es-2,inactive
same,Potency,JEG-3,inactive
same,Potency,OV90,inactive
same,Potency,Tov-21-G,inactive
CCCCn1cc(C(=O)c2cccc3ccccc23)c2ccccc21,Potency,[1],inactive
same,Potency,[2],inactive
same,Potency,[3],inactive
same,Potency,[8],inactive
same,outcome,[4],inactive
same,Potency,[5],inactive
same,Potency,[6],inactive
same,Potency,[7],inactive
same,outcome,HaCat,inactive
same,max response,NIH3T3,3.07%
same,Potency,C33A,inactive
same,Potency,CAOV3,inactive
same,Potency,CASKI,inactive
same,Potency,Es-2,inactive
same,Potency,JEG-3,inactive
same,Potency,OV90,inactive
same,Potency,PA-1,inactive
same,Potency,Tov-21-G,inactive
same,Potency,Tov112D,inactive
CC1CCCCCC(=O)c2c(O)cc(O)cc2CC(=O)O1 (stereo not given),Potency,[1],inactive
same,Potency,[2],inactive
same,Potency,[3],inactive
same,Potency,[8],inactive
same,outcome,[4],inactive
same,Potency,[5],inactive
same,Potency,[6],inactive
same,Potency,[7],inactive
same,outcome,HaCat,inactive
same,max response,NIH3T3,2.84%
same,Potency,C33A,inactive
same,Potency,CAOV3,inactive
same,Potency,CASKI,inactive
same,Potency,Es-2,inactive
same,Potency,Hek293T,inactive
same,Potency,JEG-3,inactive
same,Potency,OV90,inactive
same,Potency,PA-1,inactive
same,Potency,Tov-21-G,inactive
same,Potency,Tov112D,inactive
COC[C@]12CN(C)C3C4[C@H](OC)[C@H]1C3(C(OC)C[C@H]2O)[C@H]1C[C@@]2(O)[C@H](OC(=O)c3ccccc3)[C@@H]1[C@]4(O)[C@@H](O)[C@@H]2OC (stereo not given in full),Potency,[1],inactive
same,Potency,[2],inactive
same,Potency,[3],inactive
same,Potency,[8],inactive
same,outcome,[4],inactive
same,Potency,[6],inactive
same,Potency,[7],inactive
same,max response,HaCat,-14.8%
same,Potency,CAOV3,inactive
C[C@@H]1Cc2c(Cl)cc(C(=O)N[C@@H](Cc3ccccc3)C(=O)O)c(O)c2C(=O)O1,Potency,[1],inactive
same,outcome,[4],inactive
same,Potency,[5],inactive
same,Potency,[6],inactive
same,Potency,[7],inactive
same,outcome,HaCat,inactive
same,max response,NIH3T3,-8.41%
same,Potency,C33A,inactive
same,Potency,CAOV3,inactive
same,Potency,CASKI,inactive
same,Potency,JEG-3,inactive
same,Potency,OV90,inactive
same,Potency,Tov-21-G,inactive
C[C@H]1CN(Cc2ccc(CC(=O)N3CCC(Nc4cccc(F)c4)CC3)cc2)CCN1,Potency,[1],inactive
same,Potency,[2],inactive
same,Potency,[3],inactive
same,outcome,[4],inactive
same,Potency,[5],inactive
same,Potency,[6],inactive
same,Potency,[7],inactive
same,Potency,NIH3T3,20600 nM (active)
same,Potency,C33A,inactive
same,Potency,CAOV3,inactive
same,Potency,CASKI,inactive
same,Potency,Es-2,inactive
same,Potency,Hek293T,inactive
same,Potency,JEG-3,inactive
same,Potency,OV90,inactive
same,Potency,PA-1,inactive
same,Potency,Tov-21-G,inactive
same,Potency,Tov112D,inactive
OC(CNc1ccccc1)Cn1c2ccc(Br)cc2c2cc(Br)ccc21 (stereo not given),Potency,[2],inactive
same,Potency,[3],inactive
same,Potency,[8],inactive
same,outcome,[4],inactive
same,Potency,[6],inactive
same,Potency,[7],inactive
same,max response,HaCat,-16%
same,Potency,C33A,inactive
same,Potency,CAOV3,inactive
same,Potency,Es-2,inactive
same,Potency,Hek293T,inactive
same,Potency,JEG-3,inactive
same,Potency,OV90,inactive
same,Potency,PA-1,inactive
same,Potency,Tov-21-G,inactive
same,Potency,Tov112D,inactive
COc1ccc(C(C)(C)C)cc1CN[C@H]1C2CCN(CC2)[C@H]1C(c1ccccc1)c1ccccc1,Potency,[1],inactive
same,Potency,[2],inactive
same,Potency,[3],inactive
same,Potency,[8],inactive
same,outcome,[4],inactive
same,Potency,[5],inactive
same,Potency,[6],inactive
same,Potency,[7],inactive
same,Potency,HaCat,18400 nM (active)
same,max response,NIH3T3,-16.4%
same,Potency,CAOV3,inactive
same,Potency,CASKI,inactive
same,Potency,Hek293T,inactive
same,Potency,JEG-3,inactive
same,Potency,OV90,inactive
same,Potency,PA-1,inactive
same,Potency,Tov-21-G,inactive
same,Potency,Tov112D,inactive
CCC(C)C1NC(=O)C2CCCN2C(=O)C(CC(C)C)OC(=O)CCNC(=O)C(C)N(C)C(=O)C(C(C)C)N(C)C1=O (stereo not given) (cyclo([ξLac(3-iPr)]PI[NMeV][NMeA][βAla]); configuration not given here),Potency,[1],inactive
same,Potency,[2],inactive
same,Potency,[3],inactive
same,outcome,[4],inactive
same,Potency,[5],inactive
same,Potency,[6],inactive
same,max response,HaCat,-9.99%
same,Potency,C33A,inactive
same,Potency,CASKI,inactive
same,Potency,OV90,3980 nM (active)
CC(C)(O)/C=C/C(=O)[C@](C)(O)[C@H]1[C@H](O)C[C@@]2(C)[C@@H]3CC=C4[C@@H](C[C@H](O)C(=O)C4(C)C)[C@]3(C)C(=O)C[C@]12C,Potency,[1],inactive
same,Potency,[2],inactive
same,Potency,[3],inactive
same,Potency,[8],inactive
same,outcome,[4],inactive
same,Potency,[6],inactive
same,Potency,NIH3T3,3170 nM (active)
same,Potency,C33A,inactive
same,Potency,CAOV3,398 nM (active)
same,Potency,CASKI,1410 nM (active)
same,Potency,OV90,1260 nM (active)
same,Potency,PA-1,2510 nM (active)
same,Potency,Tov-21-G,1260 nM (active)
CCOC(=O)C1(CCc2ccccc2)CCN(Cc2ccc(NC(C)=O)cc2)CC1,Potency,[1],inactive
same,Potency,[2],inactive
same,Potency,[3],inactive
same,Potency,[8],inactive
same,outcome,[4],inactive
same,Potency,[6],inactive
same,Potency,[7],inactive
same,max response,HaCat,1.98%
same,max response,NIH3T3,-0.351%
same,Potency,C33A,inactive
same,Potency,CAOV3,inactive
same,Potency,CASKI,inactive
same,Potency,Es-2,inactive
same,Potency,Hek293T,inactive
same,Potency,JEG-3,inactive
same,Potency,OV90,inactive
same,Potency,PA-1,inactive
same,Potency,Tov-21-G,inactive
same,Potency,Tov112D,inactive
Cc1ncc(OC[C@@]2(c3cccc(F)c3)C[C@H]2C(=O)Nc2ccc(F)cn2)c(C)n1,Potency,[2],inactive
same,Potency,[3],inactive
same,Potency,[8],inactive
same,outcome,HaCat,inactive
same,outcome,NIH3T3,inactive
C[C@]12CC[C@H](OC3OC(CO)C(O)C(O)C3OC3OC(CO)C(O)C(O)C3O)C[C@@H]1CC[C@@H]1C2CC[C@]2(C)[C@@H](C3=CC(=O)OC3)CC[C@]12O (stereo not given in full),Potency,[1],inactive
same,Potency,[2],inactive
same,Potency,[3],inactive
same,Potency,[8],inactive
same,outcome,[4],inactive
same,Potency,[5],inactive
same,Potency,[6],inactive
same,Potency,[7],inactive
same,max response,HaCat,-2.72%
same,outcome,NIH3T3,inactive
same,Potency,CAOV3,inactive
same,Potency,CASKI,inactive
same,Potency,JEG-3,inactive
same,Potency,OV90,inactive
same,Potency,PA-1,inactive
same,Potency,Tov112D,7080 nM (active)
